From the supplement of paper PMC4237247
Counter-ions that a name gives are not always drawn.

tested on: HeLa; test: percent cells in G1 phase; higher = more G1 arrest; settings: 10 µM; 20 h
Procedure: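 HTS of 79,827 drug-like compounds at 10 uM. HeLa cells in 384-well plates were treated for 20 h, fixed, stained with Vybrant DyeCycle Green and scanned on an Acumen eX3 cytometer to give per-well cell cycle profiles (% cells in each phase). The plate Z' was 0.51. Only hits are listed: G1 hits >4 SD and S hits >5 SD from the mean.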

SMILES	percent cells in G1 phase [%]
C[C@@H]1C[C@H]2[C@@H]3C[C@H](F)C4=CC(=O)C=C[C@]4(C)[C@@]3(Cl)[C@@H](O)C[C@]2(C)[C@H]1C(=O)COC(=O)C(C)(C)C [Clocortolone pivalate] (hit class: S-phase inhibitor)	43.2
Cc1cc([N+](=O)[O-])ccc1NCc1ccc(F)c(F)c1 (hit class: G1-phase inhibitor)	69.8
CC(=O)C1=C(O)C(=O)N(CC(=O)O)C1c1ccccc1F (configuration not stated) (hit class: S-phase inhibitor)	61.1
COc1ccc(C(=O)c2coc3ccc(OC)cc3c2=O)cc1 (hit class: G1-phase inhibitor)	70.5
CCN(CC)Cc1c(O)ccc2c(=O)c(-c3ccccc3)coc12 (hit class: S-phase inhibitor)	55.9
c1ccc2c(c1)Nc1nc3ccccc3nc1O2 (hit class: G1-phase inhibitor)	70.5
O=C(COc1ccc(Cl)cc1)NC(Cc1c[nH]c2ccccc12)C(=O)O (configuration not stated) (hit class: G1-phase inhibitor)	69
Nc1ccn([C@H]2CC[C@@H](CO)O2)c(=O)n1 [Zalcitabine] (hit class: S-phase inhibitor)	45.1
CC[C@@H](C(=O)[C@@H](C)[C@@H](O)[C@H](C)CCc1ccc(C)c(O)c1C(=O)O)[C@H]1O[C@](CC)([C@H]2CC[C@](O)(CC)[C@H](C)O2)C[C@@H]1C [Lasalocid sodium salt] (hit class: G1-phase inhibitor)	73.9
Cn1c(SCc2ccccc2)nc2ccccc2c1=O (hit class: S-phase inhibitor)	60
C[C@@H]1CCC[C@H](C)N1NC(=O)c1ccc(Cl)c(S(N)(=O)=O)c1 [Clopamide] (hit class: G1-phase inhibitor)	70.5
O=C1c2c(O)ccc(O)c2C(=O)c2c(NCCNCCO)ccc(NCCNCCO)c21 [Mitoxantrone dihydrochloride] (hit class: G1-phase inhibitor)	70
COc1ccc(CSc2nncn2N)cc1 (hit class: S-phase inhibitor)	61.4
COc1c(C)c2c(c(O)c1C/C=C(\C)CCC(=O)O)C(=O)OC2 [Mycophenolic acid] (hit class: S-phase inhibitor)	39
Cc1ccc(-c2cc(-c3ccccc3Cl)[nH]n2)c(O)c1 (hit class: G1-phase inhibitor)	69.2
COc1[nH]c2ccccc2c1C=NO (hit class: S-phase inhibitor)	59.4
Cc1cc(N2CCCCC2)c(F)cc1[N+](=O)[O-] (hit class: S-phase inhibitor)	44.7
